Experimental data reported in PMC7862700, “An all-to-all approach to the identification of sequence-specific readers for epigenetic DNA modifications on cytosine”.

What was measured:
Test in all cases: DAPPL (digital affinity profiling via proximity ligation, sequencing); 10 mM Tris-HCl pH 7.5, 50 mM NaCl, 1 mM DTT, 4% glycerol, room temperature, 30 min; GST-TFs on glutathione beads, 16-mer random dsDNA library, 0.1% formaldehyde crosslink after washing; high values mean tight binding
FLI1 = target: T1, FLI1 (Homo sapiens, UniProt Q01543 1-452); details: protein: recombinant; tags: N-terminal GST; dsDNA, one strand shown
T1 sequence: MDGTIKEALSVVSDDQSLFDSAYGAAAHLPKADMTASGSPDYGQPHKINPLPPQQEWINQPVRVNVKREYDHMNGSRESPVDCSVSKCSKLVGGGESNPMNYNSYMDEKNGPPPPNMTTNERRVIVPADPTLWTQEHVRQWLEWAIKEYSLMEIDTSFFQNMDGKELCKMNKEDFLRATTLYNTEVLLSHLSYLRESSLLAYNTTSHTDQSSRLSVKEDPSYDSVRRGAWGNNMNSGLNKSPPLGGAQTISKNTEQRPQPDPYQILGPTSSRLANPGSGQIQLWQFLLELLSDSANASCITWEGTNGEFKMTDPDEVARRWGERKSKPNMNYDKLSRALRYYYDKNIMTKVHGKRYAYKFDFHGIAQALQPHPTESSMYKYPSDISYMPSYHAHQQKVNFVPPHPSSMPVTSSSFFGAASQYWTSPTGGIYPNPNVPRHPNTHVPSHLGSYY
Summary of the method: (§1)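 Yeast served to express human transcription factors as GST fusions, which were then captured on glutathione beads and labelled with DNA barcodes. Pooled with a tag-only sample, they were incubated with 200 nmole of a 16-mer random double-stranded DNA library for 30 min at room temperature in Tris/NaCl/DTT/glycerol buffer, washed, crosslinked with 0.1% formaldehyde, ligated by proximity, amplified by PCR and sequenced. Dividing each hexamer's read frequency for a factor by its frequency for the tag-only sample gives the binding signal.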

ELK1 = target: T2, ELK1 (Homo sapiens, UniProt P19419 1-428); details: protein: recombinant; tags: N-terminal GST; dsDNA, one strand shown
T2 sequence: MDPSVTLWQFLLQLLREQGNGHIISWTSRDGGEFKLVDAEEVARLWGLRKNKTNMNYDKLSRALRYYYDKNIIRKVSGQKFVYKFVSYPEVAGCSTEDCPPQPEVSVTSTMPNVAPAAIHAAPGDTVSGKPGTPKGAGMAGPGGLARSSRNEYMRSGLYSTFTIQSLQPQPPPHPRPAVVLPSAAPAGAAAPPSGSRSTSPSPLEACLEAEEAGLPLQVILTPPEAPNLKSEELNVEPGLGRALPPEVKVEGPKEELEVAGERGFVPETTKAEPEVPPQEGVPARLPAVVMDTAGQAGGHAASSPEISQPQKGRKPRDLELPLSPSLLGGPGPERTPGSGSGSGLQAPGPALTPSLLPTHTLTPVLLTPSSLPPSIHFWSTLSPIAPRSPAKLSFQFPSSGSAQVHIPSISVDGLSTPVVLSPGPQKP
Summary of the method: as §1

GABPA = target: T3, GABPA (Homo sapiens, UniProt Q06546 1-454); details: protein: recombinant; tags: N-terminal GST; dsDNA, one strand shown
T3 sequence: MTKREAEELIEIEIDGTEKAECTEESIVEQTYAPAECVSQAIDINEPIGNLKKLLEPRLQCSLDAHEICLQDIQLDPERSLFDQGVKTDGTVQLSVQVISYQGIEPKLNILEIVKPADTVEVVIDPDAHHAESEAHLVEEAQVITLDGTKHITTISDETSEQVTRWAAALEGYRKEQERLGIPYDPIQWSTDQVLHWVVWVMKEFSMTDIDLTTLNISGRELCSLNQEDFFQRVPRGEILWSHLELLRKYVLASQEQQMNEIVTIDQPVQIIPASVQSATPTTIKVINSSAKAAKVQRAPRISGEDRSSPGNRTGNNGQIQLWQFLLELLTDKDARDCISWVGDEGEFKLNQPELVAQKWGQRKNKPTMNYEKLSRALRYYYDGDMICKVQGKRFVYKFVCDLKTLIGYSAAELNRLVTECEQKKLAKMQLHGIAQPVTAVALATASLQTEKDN
Summary of the method: as §1

ERG = target: T4, ERG (Homo sapiens, UniProt P11308 1-479); details: protein: recombinant; tags: N-terminal GST; dsDNA, one strand shown
T4 sequence: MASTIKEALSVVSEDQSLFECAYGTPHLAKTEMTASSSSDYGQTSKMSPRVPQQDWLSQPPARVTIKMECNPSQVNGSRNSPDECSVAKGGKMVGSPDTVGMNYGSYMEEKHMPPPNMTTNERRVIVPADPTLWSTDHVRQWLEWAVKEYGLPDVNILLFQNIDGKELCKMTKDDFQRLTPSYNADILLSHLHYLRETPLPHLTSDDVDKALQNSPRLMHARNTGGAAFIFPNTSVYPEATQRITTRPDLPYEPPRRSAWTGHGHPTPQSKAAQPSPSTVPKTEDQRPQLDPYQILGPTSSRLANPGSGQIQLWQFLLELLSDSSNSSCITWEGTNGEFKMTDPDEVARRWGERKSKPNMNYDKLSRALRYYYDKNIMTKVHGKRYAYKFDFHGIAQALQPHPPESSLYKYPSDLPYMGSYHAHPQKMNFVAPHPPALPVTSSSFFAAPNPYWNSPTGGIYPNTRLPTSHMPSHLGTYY
Summary of the method: as §1

ELF1 = ELF1 (Homo sapiens, UniProt P32519 1-619); details: protein: recombinant; tags: N-terminal GST; dsDNA, one strand shown
Sequence of ELF1 (P32519 whole entry): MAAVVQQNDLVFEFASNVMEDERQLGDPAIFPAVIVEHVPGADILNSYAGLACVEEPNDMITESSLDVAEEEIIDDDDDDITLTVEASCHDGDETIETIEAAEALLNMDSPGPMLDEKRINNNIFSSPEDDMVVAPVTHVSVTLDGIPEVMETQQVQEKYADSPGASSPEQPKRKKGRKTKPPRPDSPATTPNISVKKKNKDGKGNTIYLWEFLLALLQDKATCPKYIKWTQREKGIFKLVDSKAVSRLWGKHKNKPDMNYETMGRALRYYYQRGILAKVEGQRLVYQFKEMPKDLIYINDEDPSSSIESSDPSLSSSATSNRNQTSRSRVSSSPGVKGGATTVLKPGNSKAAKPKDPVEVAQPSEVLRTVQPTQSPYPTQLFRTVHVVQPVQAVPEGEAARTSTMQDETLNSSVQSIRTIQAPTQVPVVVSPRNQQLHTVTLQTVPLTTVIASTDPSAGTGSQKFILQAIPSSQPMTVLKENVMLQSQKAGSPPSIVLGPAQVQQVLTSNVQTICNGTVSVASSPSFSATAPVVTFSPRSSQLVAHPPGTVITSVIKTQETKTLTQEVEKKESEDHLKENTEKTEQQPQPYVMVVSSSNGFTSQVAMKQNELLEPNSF
Summary of the method: as §1

EHF = target: T5, EHF (Homo sapiens, UniProt Q9NZC4 1-300); details: protein: recombinant; tags: N-terminal GST; dsDNA, one strand shown
T5 sequence: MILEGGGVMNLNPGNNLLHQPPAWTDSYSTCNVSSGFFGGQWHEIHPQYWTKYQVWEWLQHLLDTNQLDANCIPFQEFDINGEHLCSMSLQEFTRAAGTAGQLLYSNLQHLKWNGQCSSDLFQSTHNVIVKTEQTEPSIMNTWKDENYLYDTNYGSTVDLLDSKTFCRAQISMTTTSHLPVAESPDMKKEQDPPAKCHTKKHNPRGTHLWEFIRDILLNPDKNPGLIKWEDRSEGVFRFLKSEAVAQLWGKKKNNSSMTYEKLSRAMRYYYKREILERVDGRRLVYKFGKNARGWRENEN
Summary of the method: as §1

SPI1 = SPI1 (Homo sapiens, UniProt P17947 1-270); details: protein: recombinant; tags: N-terminal GST; dsDNA, one strand shown
Summary of the method: as §1

SPIB = SPIB (Homo sapiens, UniProt Q01892 1-262); details: protein: recombinant; tags: N-terminal GST; dsDNA, one strand shown
Sequence of SPIB (Q01892 whole entry): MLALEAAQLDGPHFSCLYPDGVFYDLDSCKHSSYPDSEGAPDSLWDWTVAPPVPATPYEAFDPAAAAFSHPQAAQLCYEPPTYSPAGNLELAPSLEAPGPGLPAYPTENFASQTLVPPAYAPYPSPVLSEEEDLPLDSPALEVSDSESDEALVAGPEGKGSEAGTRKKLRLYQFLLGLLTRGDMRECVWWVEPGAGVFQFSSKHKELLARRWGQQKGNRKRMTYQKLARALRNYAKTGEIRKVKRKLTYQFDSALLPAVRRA
Summary of the method: as §1

ELK3 = target: T6, ELK3 (Homo sapiens, UniProt P41970 1-407); details: protein: recombinant; tags: N-terminal GST; dsDNA, one strand shown
T6 sequence: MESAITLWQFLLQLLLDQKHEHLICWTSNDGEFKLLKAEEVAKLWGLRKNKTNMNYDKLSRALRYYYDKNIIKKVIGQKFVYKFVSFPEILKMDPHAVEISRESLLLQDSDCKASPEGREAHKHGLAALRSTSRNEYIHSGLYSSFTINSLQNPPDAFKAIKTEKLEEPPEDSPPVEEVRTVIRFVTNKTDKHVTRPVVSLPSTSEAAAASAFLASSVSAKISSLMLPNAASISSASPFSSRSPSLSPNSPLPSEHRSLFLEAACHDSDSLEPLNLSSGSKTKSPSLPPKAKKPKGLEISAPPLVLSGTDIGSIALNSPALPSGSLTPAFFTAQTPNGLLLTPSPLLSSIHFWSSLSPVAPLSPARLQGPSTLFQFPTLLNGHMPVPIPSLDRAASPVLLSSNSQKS
Summary of the method: as §1

FEV = target: T7, FEV (Homo sapiens, UniProt Q99581 1-238); details: protein: recombinant; tags: N-terminal GST; dsDNA, one strand shown
T7 sequence: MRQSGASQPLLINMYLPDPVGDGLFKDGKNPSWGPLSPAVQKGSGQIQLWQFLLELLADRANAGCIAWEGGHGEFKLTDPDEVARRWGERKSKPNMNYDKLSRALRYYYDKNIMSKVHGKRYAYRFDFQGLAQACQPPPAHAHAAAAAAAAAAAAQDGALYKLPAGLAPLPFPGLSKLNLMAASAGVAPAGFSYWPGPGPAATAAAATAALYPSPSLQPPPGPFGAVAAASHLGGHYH
Summary of the method: as §1

ETV5 = ETV5 (Homo sapiens, UniProt P41161 1-510); details: protein: recombinant; tags: N-terminal GST; dsDNA, one strand shown
Sequence of ETV5 (P41161 whole entry): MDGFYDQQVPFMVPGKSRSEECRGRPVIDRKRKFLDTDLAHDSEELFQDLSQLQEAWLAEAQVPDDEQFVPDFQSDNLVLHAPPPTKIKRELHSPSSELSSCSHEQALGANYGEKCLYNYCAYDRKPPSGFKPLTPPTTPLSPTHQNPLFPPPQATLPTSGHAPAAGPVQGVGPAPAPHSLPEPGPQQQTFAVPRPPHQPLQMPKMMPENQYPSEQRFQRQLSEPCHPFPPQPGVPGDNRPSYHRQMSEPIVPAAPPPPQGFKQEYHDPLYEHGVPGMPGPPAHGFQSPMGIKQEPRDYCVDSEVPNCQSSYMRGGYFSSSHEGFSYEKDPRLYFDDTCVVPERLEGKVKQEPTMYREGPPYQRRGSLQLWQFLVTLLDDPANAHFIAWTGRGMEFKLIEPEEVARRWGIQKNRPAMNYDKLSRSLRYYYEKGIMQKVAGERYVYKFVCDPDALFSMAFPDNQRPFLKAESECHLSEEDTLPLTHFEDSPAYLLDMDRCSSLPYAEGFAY
Summary of the method: as §1

HSF1 = HSF1 (Homo sapiens, UniProt Q00613 1-529); details: protein: recombinant; tags: N-terminal GST; chain copies: 3; dsDNA, one strand shown
Sequence of HSF1 (Q00613 whole entry): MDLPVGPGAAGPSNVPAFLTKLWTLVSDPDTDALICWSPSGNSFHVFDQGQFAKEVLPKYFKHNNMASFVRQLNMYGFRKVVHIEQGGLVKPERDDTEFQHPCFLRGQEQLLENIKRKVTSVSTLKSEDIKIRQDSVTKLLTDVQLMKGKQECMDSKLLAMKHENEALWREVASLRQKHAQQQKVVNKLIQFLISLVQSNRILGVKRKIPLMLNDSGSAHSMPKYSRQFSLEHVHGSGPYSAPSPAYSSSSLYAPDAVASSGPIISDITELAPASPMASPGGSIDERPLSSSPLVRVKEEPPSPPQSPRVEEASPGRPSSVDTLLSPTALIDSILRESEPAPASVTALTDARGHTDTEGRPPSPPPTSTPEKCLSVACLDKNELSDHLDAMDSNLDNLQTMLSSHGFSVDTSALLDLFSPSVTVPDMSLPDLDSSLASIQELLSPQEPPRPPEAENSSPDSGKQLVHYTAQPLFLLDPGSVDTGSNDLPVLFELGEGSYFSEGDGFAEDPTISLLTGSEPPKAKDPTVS
Summary of the method: as §1

SPIC = target: T8, SPIC (Homo sapiens, UniProt Q8N5J4 1-248); details: protein: recombinant; tags: N-terminal GST; dsDNA, one strand shown
T8 sequence: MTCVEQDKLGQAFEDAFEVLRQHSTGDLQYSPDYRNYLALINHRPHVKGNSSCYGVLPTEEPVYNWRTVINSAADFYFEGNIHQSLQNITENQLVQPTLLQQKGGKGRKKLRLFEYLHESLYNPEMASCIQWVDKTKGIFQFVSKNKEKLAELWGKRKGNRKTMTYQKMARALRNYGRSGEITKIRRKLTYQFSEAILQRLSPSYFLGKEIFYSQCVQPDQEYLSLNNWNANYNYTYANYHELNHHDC
Summary of the method: as §1

ELF4 = ELF4 (Homo sapiens, UniProt Q99607 1-663); details: protein: recombinant; tags: N-terminal GST; dsDNA, one strand shown
Sequence of ELF4 (Q99607 whole entry): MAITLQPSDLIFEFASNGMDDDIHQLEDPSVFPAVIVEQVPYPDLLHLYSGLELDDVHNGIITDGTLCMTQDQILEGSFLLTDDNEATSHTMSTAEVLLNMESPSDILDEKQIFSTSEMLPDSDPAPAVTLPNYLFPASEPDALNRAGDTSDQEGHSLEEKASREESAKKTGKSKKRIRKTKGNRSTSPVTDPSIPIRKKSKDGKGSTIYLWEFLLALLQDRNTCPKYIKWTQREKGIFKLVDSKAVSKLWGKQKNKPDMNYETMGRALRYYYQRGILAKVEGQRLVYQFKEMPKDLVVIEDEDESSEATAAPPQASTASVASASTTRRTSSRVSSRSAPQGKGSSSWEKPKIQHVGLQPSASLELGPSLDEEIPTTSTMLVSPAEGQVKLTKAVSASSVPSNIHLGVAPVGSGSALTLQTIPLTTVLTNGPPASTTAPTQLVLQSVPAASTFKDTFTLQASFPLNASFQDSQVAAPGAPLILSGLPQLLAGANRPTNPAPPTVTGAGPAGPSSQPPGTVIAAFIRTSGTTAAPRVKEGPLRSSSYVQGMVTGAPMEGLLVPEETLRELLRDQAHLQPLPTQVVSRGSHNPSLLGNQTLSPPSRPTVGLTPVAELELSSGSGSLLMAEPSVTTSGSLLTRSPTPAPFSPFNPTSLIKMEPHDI
Summary of the method: as §1

ELK4 = target: T9, ELK4 (Homo sapiens, UniProt P28324-2 1-405); details: protein: recombinant; tags: N-terminal GST; dsDNA, one strand shown
T9 sequence: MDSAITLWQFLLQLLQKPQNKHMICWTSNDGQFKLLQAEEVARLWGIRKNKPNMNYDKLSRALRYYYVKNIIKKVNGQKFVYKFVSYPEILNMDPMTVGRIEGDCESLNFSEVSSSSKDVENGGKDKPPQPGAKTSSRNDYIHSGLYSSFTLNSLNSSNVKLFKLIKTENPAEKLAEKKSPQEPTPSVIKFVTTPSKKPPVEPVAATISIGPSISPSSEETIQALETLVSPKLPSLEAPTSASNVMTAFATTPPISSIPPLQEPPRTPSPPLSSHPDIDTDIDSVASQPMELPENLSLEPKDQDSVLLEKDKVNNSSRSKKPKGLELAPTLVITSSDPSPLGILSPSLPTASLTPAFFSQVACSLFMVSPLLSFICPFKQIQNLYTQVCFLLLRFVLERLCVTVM
Summary of the method: as §1

ETV2 = target: T10, ETV2 (Homo sapiens, UniProt O00321 1-342); details: protein: recombinant; tags: N-terminal GST; dsDNA, one strand shown
T10 sequence: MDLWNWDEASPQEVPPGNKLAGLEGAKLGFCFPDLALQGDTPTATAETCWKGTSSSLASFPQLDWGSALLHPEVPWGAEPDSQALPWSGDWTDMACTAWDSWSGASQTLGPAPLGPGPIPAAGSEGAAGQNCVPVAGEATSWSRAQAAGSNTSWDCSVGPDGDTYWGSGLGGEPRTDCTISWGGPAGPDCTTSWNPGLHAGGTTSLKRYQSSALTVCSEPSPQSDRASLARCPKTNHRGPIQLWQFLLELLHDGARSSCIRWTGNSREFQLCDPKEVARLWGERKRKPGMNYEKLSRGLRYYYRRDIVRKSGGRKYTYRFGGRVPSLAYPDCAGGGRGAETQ
Summary of the method: as §1

ELF3 = target: T11, ELF3 (Homo sapiens, UniProt P78545 1-371); details: protein: recombinant; tags: N-terminal GST; dsDNA, one strand shown
T11 sequence: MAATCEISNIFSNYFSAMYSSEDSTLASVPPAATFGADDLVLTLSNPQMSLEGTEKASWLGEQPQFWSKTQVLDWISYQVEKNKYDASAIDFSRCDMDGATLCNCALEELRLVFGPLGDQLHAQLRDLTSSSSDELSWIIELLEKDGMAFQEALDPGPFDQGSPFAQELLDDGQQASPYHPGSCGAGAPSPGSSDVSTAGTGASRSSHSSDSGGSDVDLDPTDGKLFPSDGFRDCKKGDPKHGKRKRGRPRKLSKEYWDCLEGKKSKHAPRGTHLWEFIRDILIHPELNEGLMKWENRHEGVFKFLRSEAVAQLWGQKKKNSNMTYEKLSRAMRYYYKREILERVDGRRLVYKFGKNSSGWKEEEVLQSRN
Summary of the method: as §1

CRX = CRX (Homo sapiens, UniProt O43186 1-299); details: protein: recombinant; tags: N-terminal GST; dsDNA, one strand shown
Sequence of CRX (O43186 whole entry): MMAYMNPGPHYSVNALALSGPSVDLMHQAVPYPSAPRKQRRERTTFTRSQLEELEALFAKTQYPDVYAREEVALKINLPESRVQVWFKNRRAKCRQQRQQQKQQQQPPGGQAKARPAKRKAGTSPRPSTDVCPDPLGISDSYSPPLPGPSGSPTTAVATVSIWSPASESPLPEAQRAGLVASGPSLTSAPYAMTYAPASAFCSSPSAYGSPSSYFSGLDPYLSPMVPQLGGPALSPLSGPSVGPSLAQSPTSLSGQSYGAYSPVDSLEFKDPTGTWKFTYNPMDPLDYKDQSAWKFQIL
Summary of the method: as §1

ETV1 = ETV1 (Homo sapiens, UniProt P50549 1-477); details: protein: recombinant; tags: N-terminal GST; dsDNA, one strand shown
Sequence of ETV1 (P50549 whole entry): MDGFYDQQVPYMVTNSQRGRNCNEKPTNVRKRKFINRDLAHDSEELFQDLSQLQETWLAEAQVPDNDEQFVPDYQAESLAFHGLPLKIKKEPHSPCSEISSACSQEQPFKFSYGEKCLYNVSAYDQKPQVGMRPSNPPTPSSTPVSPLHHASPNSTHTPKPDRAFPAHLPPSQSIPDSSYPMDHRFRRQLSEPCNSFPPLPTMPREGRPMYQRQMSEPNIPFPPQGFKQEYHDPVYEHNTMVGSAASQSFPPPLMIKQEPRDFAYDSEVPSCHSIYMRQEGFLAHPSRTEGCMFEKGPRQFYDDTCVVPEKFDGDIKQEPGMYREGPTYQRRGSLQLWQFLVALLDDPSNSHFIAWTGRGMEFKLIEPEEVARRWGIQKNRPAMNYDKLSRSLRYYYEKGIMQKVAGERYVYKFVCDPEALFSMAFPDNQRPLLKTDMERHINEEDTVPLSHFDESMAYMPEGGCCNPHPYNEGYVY
Summary of the method: as §1

Q: Which results are given for TGAACA?
A: binding signal (FLI1): 1.25 fold enrichment (6-mer frequency, TF over GST control); binding signal (ELK1): 1.23 fold enrichment (6-mer frequency, TF over GST control); binding signal (GABPA): 1.18 fold enrichment (6-mer frequency, TF over GST control); binding signal (ERG): 1.21 fold enrichment (6-mer frequency, TF over GST control); binding signal (ELF1): 1.26 fold enrichment (6-mer frequency, TF over GST control); binding signal (EHF): 1.27 fold enrichment (6-mer frequency, TF over GST control); binding signal (SPI1): 1.14 fold enrichment (6-mer frequency, TF over GST control); binding signal (SPIB): 1.23 fold enrichment (6-mer frequency, TF over GST control); binding signal (ELK3): 1.33 fold enrichment (6-mer frequency, TF over GST control); binding signal (FEV): 1.21 fold enrichment (6-mer frequency, TF over GST control); binding signal (ETV5): 1.2 fold enrichment (6-mer frequency, TF over GST control); binding signal (HSF1): 1.18 fold enrichment (6-mer frequency, TF over GST control); binding signal (SPIC): 1.29 fold enrichment (6-mer frequency, TF over GST control); binding signal (ELF4): 1.24 fold enrichment (6-mer frequency, TF over GST control); binding signal (ELK4): 1.4 fold enrichment (6-mer frequency, TF over GST control); binding signal (ETV2): 1.27 fold enrichment (6-mer frequency, TF over GST control); binding signal (ELF3): 1.3 fold enrichment (6-mer frequency, TF over GST control); binding signal (CRX): 1.06 fold enrichment (6-mer frequency, TF over GST control); binding signal (ETV1): 1.27 fold enrichment (6-mer frequency, TF over GST control)
